Measured values reported in PubChem BioAssay (NCI).
Compounds without any hit were thinned out: in the full panel of roughly 83,000, 20% have a hit.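 A percent growth of 40 corresponds to 60% growth inhibition; 0 means no net growth; -100 means all cells died. Active threshold: below 10.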 The source made the active and inactive calls.

system: MOLT-4 leukemia; test: NCI-60 one-dose screen, 48 h (100 = growth as untreated, 0 = no growth, -100 = all killed); details: 10 µM unless noted
Method: Growth inhibition of the MOLT-4 human tumor cell line is measured as a screen for anti-cancer activity. Cells are grown in 96 well plates and exposed to the test compound for 48 hours. Compounds are tested at a single concentration, which is 10^-5 M for most compounds. The reported endpoint is percent growth (GI% or GIPRCNT), where numbers from 0 - 100% represent growth inhibition, and numbers from -100% - 0 represent cell death. For example, a value of 40 represents 60% growth inhibition. A value of 0 means no net growth occurred over the course of the experiment. A value of -40 indicates 40% of cells at the beginning of the experiment died by the end of the experiment. A value of -100 means all cells are dead at the end of the experiment.
NCI-60 Human Tumor Cell Lines Screen was performed using the standard one-dose NCI protocol, which is described in more detail at https://dtp.cancer.gov/discovery_development/nci-60/default.htm.
Compounds with GIPRCNT values below 10 were considered active. Activity score was based on GIPRCNT using the following formula: […]
Score is 0 for GIPRCNT values of 100 or above, 50 for GIPRCNT values of 0, and 100 for GIPRCNT values of -100.

Q: For `CCN1C(=O)N(CC)C2C1NN=c1s/c(=C\c3ccc(Br)cc3)c(=O)n12` (stereo not given), which growth is on record?
A: 12.6% (inactive)

Q: With `COc1cc(C2CC(c3ccc(C)cc3)=NN2C=O)ccc1Oc1nc2c(c(=O)n(C)c(=O)n2C)n1C` (stereo not given) as the molecule, how does the growth read?
A: 67.2% (inactive)

Q: With `C(=Nc1ccc(-c2ccc(N=Cc3ccccc3)cc2)cc1)c1ccccc1` as the molecule, how does the growth read?
A: 83% (inactive)

Q: For `CC(C)CCC(=O)[C@@H](C)[C@H]1[C@@H](OC2OCC(O)C(O)C2NS(C)(=O)=O)C[C@H]2[C@@H]3CC=C4C[C@@H](O)CC[C@]4(C)[C@H]3CC[C@]12C` (stereo not given in full), which growth is on record?
A: -0.0897% (active)

Q: For `Cc1ccc(OC2=C(C#N)C(=N)N3C(=NN2)Sc2c(C)ccc(C)c23)cc1`, which growth is on record?
A: 89.1% (inactive)

Q: `O/N=C/c1ccncc1` was tested. Which growth did it give?
A: 111% (inactive)

Q: With `CC(C)c1ccc(-c2cnc3nonc3n2)cc1` as the molecule, how does the growth read?
A: -12.1% (active)

Q: For `C[N+](C)(C)CCCCCCCCCC[N+](C)(C)C`, which growth is on record?
A: 99.4% (inactive)

Q: How did the growth turn out when `COc1cc(CN2CCC(N3CCCC3=O)c3ccccc32)cc(OC)c1OC` (stereo not given) was run?
A: 72.4% (inactive)

Q: For `Cc1nn(-c2ccccc2)c2nc3c(nc12)C1=NCCN1C(c1ccc(Cl)cc1)N3` (stereo not given), which growth is on record?
A: 47.3% (inactive)

Q: With `CN(C)N1C(=O)c2c(Cl)c(Cl)c(Cl)c(Cl)c2C1=O` as the molecule, how does the growth read?
A: 88.3% (inactive)

Q: `CCN(C(=O)CCl)C(C)(C)C(SSSC(c1ccc(Cl)cc1)C(C)(C)N(CC)C(=O)CCl)c1ccc(Cl)cc1` (stereo not given) was tested. Which growth did it give?
A: 36.9% (inactive)

Q: With `CCOC(OCC)c1cnc2nc(NC(C)=O)[nH]c(=O)c2n1` as the molecule, how does the growth read?
A: 103% (inactive)

Q: With `NNC(=O)CSc1nc2scc(-c3ccccc3)c2c(=O)n1-c1ccccc1` as the molecule, how does the growth read?
A: 96% (inactive)

Q: How did the growth turn out when `O=C1Nc2ccc(Cl)cc2/C1=C\c1c(-c2ccc(F)cc2)nc2ccccn12` was run?
A: -4.17% (active)

Q: With `COc1cc(/C=C/c2cc(/C=C/c3ccc(O)c(OC)c3)n(C(=O)c3ccccc3Br)n2)ccc1O` as the molecule, how does the growth read?
A: -6.53% (active)

Q: Which growth does the source give for `C#CCO[C@H]1CC[C@H](OCC#C)[C@@H]2[C@H]1[C@H]1C[C@@H]3[C@@]4(C)CCC[C@@](C)(C(=O)OC)[C@@H]4CC[C@@]23C=C1C(C)C` here?
A: 56.2% (inactive)

Q: `NS(=O)(=O)c1ccc(CCn2c(SCC(=O)N/N=C/c3cc4ccccc4[nH]3)nc3ccccc3c2=O)cc1` was tested. Which growth did it give?
A: 23.1% (inactive)

Q: For `C=C1C(=O)O[C@H]2[C@H]1CC/C(COC(=O)NCc1cn(C)c3ccccc13)=C\CC[C@@]1(C)O[C@@H]21`, which growth is on record?
A: -15.4% (active)

Q: Which growth does the source give for `CCCCCCCC/C=C/CCCCCCCC1=NC(C)(C)CN1c1ccccc1` here?
A: 85.7% (inactive)

Q: `CCN(CC)CCNC(=O)n1cc(-c2ccncc2)c(-c2ccc(Cl)c(OC)c2)n1` was tested. Which growth did it give?
A: 82% (inactive)

Q: With `O=[N+]([O-])c1ccc(Sc2nc(Cl)nc(NC3CCCC3)n2)cc1` as the molecule, how does the growth read?
A: -30.1% [100 µM] (active)

Q: How did the growth turn out when `CCCCCCCCCCCCCCCC1=NCCN1` was run?
A: -27.3% (active)

Q: With `CN(C)CCCN1c2ccccc2CCc2ccccc21` as the molecule, how does the growth read?
A: 83.7% (inactive)

Q: How did the growth turn out when `Cc1ccsc1C(=O)CC(=O)C(F)(F)C(F)(F)C(F)(F)F` was run?
A: 110% (inactive)

Q: `COc1ccc(/C(C)=N/NC(=O)CSc2nc3ccccc3c(=O)n2CCc2ccc(S(N)(=O)=O)cc2)cc1` was tested. Which growth did it give?
A: 43% (inactive)

Q: Which growth does the source give for `O=C(NCCN1CCCC1)n1cc(-c2ccncc2)c(-c2cc(O)cc(Cl)c2)n1` here?
A: 82.7% (inactive)

Q: `CS(=O)(=O)c1ccc(C(=O)N/N=C/c2cccc3ccccc23)cc1` was tested. Which growth did it give?
A: 46.8% (inactive)

Q: `N#Cc1ccc(-c2ccc(-c3cccs3)o2)cc1F` was tested. Which growth did it give?
A: 66.3% (inactive)

Q: How did the growth turn out when `O=C1SCN(Cc2ccccc2)CN1Cc1ccccc1` was run?
A: 71.8% (inactive)

Q: How did the growth turn out when `Nc1c(Br)cc2c(c1Br)Cc1cc(Cl)ccc1-2` was run?
A: 97.4% (inactive)

Q: How did the growth turn out when `C[C@@H]1N=C(c2ccc3ccccc3c2)Nc2nc3ccccn3c2C1=O` was run?
A: 34.5% (inactive)

Q: How did the growth turn out when `CSc1nc(N)c2[nH]c(-c3cc4ccccc4[nH]c3=O)nc2n1` was run?
A: 79.8% (inactive)

Q: For `O=C(c1ccc(OCCN2CCCCC2)cc1)c1c(-c2ccc(O)cc2)sc2cc(O)ccc12`, which growth is on record?
A: 76.3% (inactive)

Q: With `NC(=O)N/N=C\c1ccc([N+](=O)[O-])o1` as the molecule, how does the growth read?
A: 103% (inactive)

Q: For `CC(C)C/C=C/C=C/C(=O)N[C@@H](CC(N)=O)C(=O)N[C@@H]1C(=O)N[C@H](c2ccc(O)cc2)C(=O)N[C@H](CCCN)C(=O)N[C@H]([C@@H](C)O)C(=O)N[C@H](c2ccc(O)cc2)C(=O)N[C@H](c2ccc(O)cc2)C(=O)N[C@H]([C@H](C)O)C(=O)N[C@H](Cc2ccccc2)C(=O)N[C@H](CCCN)C(=O)N[C@H](c2ccc(O[C@H]3O[C@@H](CO)[C@@H](O)[C@@H](O)[C@H]3O[C@@H]3O[C@H](CO)[C@H](O)[C@H](O)[C@@H]3O)cc2)C(=O)N[C@H]([C@H](C)O)C(=O)N[C@H](c2ccc(O)cc2)C(=O)NCC(=O)N[C@H](CC(C)C)C(=O)N[C@H](C)C(=O)N[C@H](c2ccc(O)c(Cl)c2)C(=O)O[C@@H]1C(N)=O`, which growth is on record?
A: 38.8% (inactive)

Q: `Cc1cccc2nc3ccccc3c(Nc3ccc(NS(C)(=O)=O)cc3)c12` was tested. Which growth did it give?
A: -0.487% (active)

Q: For `O=C(N/N=C/c1ccc([N+](=O)[O-])o1)c1ccc(O)cc1`, which growth is on record?
A: 48.4% (inactive)

Q: `COc1ccccc1CNCCCN1C(=O)c2ccc3c4c(ccc(c24)C1=O)C(=O)N(CCCCNCCCN)C3=O` was tested. Which growth did it give?
A: -21.7% (active)

Q: `CCc1c(C)c2ccc(O)c(-c3cc(-c4ccccc4)c(C#N)c(=O)[nH]3)c2oc1=O` was tested. Which growth did it give?
A: 98.3% (inactive)
